# Assay results: PubChem BioAssay (NCATS)
# Records with an inconclusive call do not appear. Activity calls are given as the source filed them. The call rests on the fitted dose curve; in most records, active means well fitted cell-killing curve with a large enough effect in the repeat runs; inconclusive means weak or mixed curves, or effect the other way; inactive means flat fitted curve, though single readings scatter.
# Experiment: qHTS assay for small molecule antagonists of the retinoid-related orphan receptor gamma (ROR-gamma) signaling pathway - cell viability counter screen (AID 720652);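 further: compound exposure lasted 16 hr before ATP read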
# Conditions: RORgamma reporter cell line viability counter screen; series mostly up to 92.2 µM
# Text: National Center for Advancing Translational Sciences [NCATS]
# NIH Chemical Genomics Center [NCGC]
# National Institutes of Environmental Health Sciences [NIEHS]
# National Toxicology Program [NTP]
# Nuclear steroid hormone receptors are involved in many biological processes including inflammatory responses, cell proliferation, and apoptosis. Environmental factors or compounds disrupting these nuclear receptor pathways and gene expression may promote susceptibility to immunotoxicants and autoimmune diseases. One important group of these expression factors are the retinoid-related orphan receptors. To assess compounds that may interfere with the retinoid-related orphan receptor gamma (ROR-gamma) transcription factor, a cell-based luciferase assay was used.
# The CHO cell-based assay utilizes a TET-inducible ROR expression factor and ROR response element-LUC reporter gene. Reporter activity was induced using doxycycline and measured after 16hr incubation. Luminescence was read using Viewlux (PerkinElmer), where a decrease in reporter activity would show a decrease in luminescence. The cytotoxicity of the compounds against ROR response-Luc reporter gene cell line was quantified by measuring the intracellular ATP content.
# 1,000 cells in 4 uL/well were dispensed into white wall/solid bottom 1536-well plates using a Multidrop Combi (Thermo Scientific) dispenser. Following incubation at 37 C and 5% CO2 for 5 hr, 23 nL compound or DMSO vehicle were transferred by a pin tool, then the plates were treated with 1 ul doxycycline to induce reporter gene activity. After 16 hr incubation at 37 C and 5% CO2, 5 uL/well of CellTiter-Glo reagent (Promega) was then added to each plate using a Flying Reagent Dispenser and incubated at room temperature for 30 min. The luminescence intensity was quantified on a ViewLux plate reader (PerkinElmer).
row,Compound,outcome
1,CC(=O)Nc1cccc(O)c1,inactive
2,Cc1c(N(C)C)c(=O)n(-c2ccccc2)n1C,inactive
3,CC1CC(OC(=O)c2ccccc2O)CC(C)(C)C1 (stereo unspecified),inactive
4,CC(=O)OCC(COC(C)=O)OC(C)=O,inactive
5,Cc1cc(C)nc(NS(=O)(=O)c2ccc(N)cc2)n1,inactive
6,C=CCNC(N)=S,inactive
7,FC(F)(F)C(Cl)Br (stereo unspecified),inactive
8,CC(=O)Nc1ccc(C(=O)O)cc1,inactive
9,Nc1ccc(S(=O)(=O)c2ccc(N)cc2)cc1,inactive
10,CCN(CC)C(=O)c1cccc(C)c1,inactive
11,COc1ccc(O)cc1,inactive
12,CCCC(O)C(CC)CO (stereo unspecified),inactive
13,CCCCCCCC(=O)OCC(COC(=O)CCCCCCC)OC(=O)CCCCCCC,inactive
14,CCCCOC(=O)c1ccc(N)cc1,inactive
15,O=C(c1ccccc1)C(O)c1ccccc1 (stereo unspecified),inactive
16,O=C1C(c2[nH]c3ccccc3c2O)=Nc2ccccc21,inactive
17,O=C1c2cccc(O)c2C(=O)c2c(O)cccc21,inactive
18,CC(=O)NS(=O)(=O)c1ccc(N)cc1,inactive
19,CCCCCC(N)=O,inactive
20,Cc1cc(=O)[nH]c(=S)[nH]1,inactive
21,CC(=O)Nc1ccccc1,inactive
